The campaign covered roughly 350,000 compounds. About 7,000 (2%) were called active. The full list was thinned out, with actives kept by preference. Values without a mark were called inactive. Rule as the data show it: active = activation above about 40%; inconclusive = no clear call, values can overlap the other calls; inactive = below that.
Experiment: raisers of Bmi1 knock-in reporter signal – mouse ES cells, Bmi1 luciferase knock-in, single point, esBAF inhibitor project, primary screen (AID 602393);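 also: 0% = median of the plate's neutral control wells and 100% = double that signal; a rise in the Bmi1 reporter signal indicates esBAF inhibition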
Details: 24 h, at 12.5 µM, active compounds read high, 100% = twice the neutral-well signal
`Oc1[nH]c2ccc(Br)cc2c1N=Nc1nn[nH]n1` showed a reporter increase of 6.07%.
`CNC[C@@H]1Oc2ccc(NS(=O)(=O)c3c(C)noc3C)cc2CC(=O)N([C@@H](C)CO)C[C@@H]1C` gave a reporter increase of 1.22%.
Work on `CCc1ccc(NC(=O)Cn2nnc(C(=O)NCc3ccc4c(c3)OCO4)c2N)cc1` yielded a reporter increase of -0.239%.
With `C[C@@H]1CN([C@@H](C)CO)C(=O)c2cccc(N(C)C)c2O[C@@H]1CN(C)S(=O)(=O)c1ccccc1` the reporter increase was 0.064%.
Work on `COc1ccccc1-c1cnc2c(c1)C(=O)N([C@H](C)CO)C[C@H](C)[C@H](CN(C)C(=O)CN(C)C)O2` yielded a reporter increase of -4.34%.
For `O=C1/C(=C/c2cccs2)CCc2ccccc21`, the reporter increase was 56.4% (active).
In the case of `C[C@@H]1CN([C@@H](C)CO)C(=O)c2cc(N(C)C)ccc2O[C@@H](C)CCCCO[C@H]1CN(C)Cc1ccncc1`, the reporter increase is reported as -3.61%.
In the case of `O=C(NCCc1ccc(F)cc1)c1ccc2nccnc2c1`, the reporter increase is reported as -17.6%.
Compound `Cc1ccc(-c2noc(CNC(=O)c3ccoc3C)n2)cc1` has a reporter increase of 1.49%.
`Cc1nc2cc(NCc3cccs3)ccc2n1C` showed a reporter increase of 35%.
Compound `O=C(C[C@H]1C=C[C@@H](NS(=O)(=O)c2ccc(F)cc2)[C@@H](CO)O1)NC1CCC1` has a reporter increase of -2.06%.
In the case of `O=C(COC(=O)C1CCCO1)Nc1nc(-c2ccc(F)cc2)cs1` (configuration not stated), the reporter increase is reported as 49.2% (active).
`CC(C)C#Cc1cnc2c(c1)C(=O)N([C@@H](C)CO)C[C@@H](C)[C@H](CN(C)C(=O)CCN1CCCCC1)O2` showed a reporter increase of 0.29%.
With `O=C(Cc1ccc(Cl)cc1)c1ccccc1` the reporter increase was 61.9% (active).
`C[C@@H]1CN([C@@H](C)CO)C(=O)Cc2cc(NS(=O)(=O)c3ccc(F)cc3)ccc2O[C@@H]1CN(C)S(=O)(=O)c1cccs1` showed a reporter increase of 4.77%.
For `CO[C@H]1CN(C)C(=O)c2ccc(NC(=O)c3cccc(F)c3)cc2OC[C@H](C)N(CC2CC2)C[C@@H]1C`, the reporter increase was 9.27%.
For `Cc1cccc(NC(=O)COc2ccc(Br)cc2C)n1`, the reporter increase was 35.7%.
`COC(=O)c1ccc(CSc2nc3cc(Cl)ccc3o2)cc1` showed a reporter increase of -4.19%.
For `O=C(Nc1nnc(-c2ccc(Cl)cc2)o1)c1ccccc1Br`, the reporter increase was 17.7%.
In the case of `CCn1nc(C)c(/C=N/NC(=O)Cc2ccc(Cl)cc2)c1C`, the reporter increase is reported as 64.3% (active).
`CO[C@H]1CC[C@@H]2CCOc3c(C#N)cccc3C(=O)N(C)C[C@H](C)C(=O)N(C)C[C@H]1O2` gave a reporter increase of 4.38%.
Compound `C[C@@H]1CCCCO[C@H](CN(C)Cc2ccc(Cl)c(Cl)c2)[C@H](C)CN([C@@H](C)CO)C(=O)c2cc(NC(=O)C3CCCCC3)ccc2O1` has a reporter increase of 1.62%.
With `O=C(/C=C/c1ccc(Cl)cc1Cl)NCc1ccco1` the reporter increase was 44.2% (active).
Compound `COCCNC(=O)C[C@H]1CC[C@H](NS(=O)(=O)c2ccc(C)cc2)[C@@H](CO)O1` has a reporter increase of -2.1%.
Compound `Cn1nc(-c2ccccc2)c2cc([N+](=O)[O-])ccc21` has a reporter increase of -3.5%.
Work on `CCC(=O)N1C[C@@H](C)[C@H](OC)CN(C)C(=O)c2ccc(NC(=O)C3CCOCC3)cc2OC[C@@H]1C` yielded a reporter increase of -3.82%.
Work on `CCC(=O)N(C)C[C@@H]1Oc2cc(-c3ccc(C#N)cc3)ccc2S(=O)(=O)N([C@@H](C)CO)C[C@@H]1C` yielded a reporter increase of 2.37%.
For `CC(C)CC#Cc1cnc2c(c1)C(=O)N([C@@H](C)CO)C[C@@H](C)[C@@H](CN(C)S(=O)(=O)c1cccs1)O2`, the reporter increase was -1.12%.
Work on `C[C@H](CO)N1C[C@H](C)[C@H](CN(C)S(=O)(=O)c2ccccc2)Oc2cc(Br)ccc2S1(=O)=O` yielded a reporter increase of 3.8%.
In the case of `O=C(C[C@@H]1C[C@H]2c3cc(NS(=O)(=O)c4ccc(F)cc4)ccc3O[C@H]2[C@@H](CO)O1)NCc1ccccc1F`, the reporter increase is reported as 12.4%.
Work on `C[C@@H]1CN([C@H](C)CO)C(=O)Cc2cc(NS(=O)(=O)c3ccc(Cl)cc3)ccc2O[C@@H]1CN(C)C` yielded a reporter increase of -0.489%.
Work on `c1ccc2c(c1)CCc1snnc1-2` yielded a reporter increase of -3.35%.
With `Cc1cccc(N2C(=O)SC(N(CC(=O)O)c3cccc(C)c3)C2=O)c1` (configuration not stated) the reporter increase was 51.9% (active).
Work on `S=C1NC(c2ccccc2)=NCN1c1ccc(Br)cc1` yielded a reporter increase of 30.7%.
`CC1CN(Cc2ccccc2)C(=S)NC1=O` (configuration not stated) showed a reporter increase of 2.98%.
Work on `C[C@@H]1CCCCO[C@H](CN(C)S(=O)(=O)c2ccccc2)[C@H](C)CN([C@@H](C)CO)C(=O)c2cc(N(C)C)ccc2O1` yielded a reporter increase of -0.863%.
`COCC(=O)N(C)C[C@@H]1Oc2cc(C3=CCCC3)ccc2S(=O)(=O)N([C@@H](C)CO)C[C@H]1C` showed a reporter increase of 0.332%.
With `COc1ccc(CNC(=O)C[C@H]2C[C@H]3c4cc(NS(C)(=O)=O)ccc4O[C@H]3[C@@H](CO)O2)cc1` the reporter increase was -3.21%.
With `Cc1cc(NC(=O)COn2nnc3ccccc32)no1` the reporter increase was -6.87%.
Work on `CNC[C@H]1Oc2cc(-c3ccc(C(=O)N(C)C)cc3)ccc2S(=O)(=O)N([C@@H](C)CO)C[C@@H]1C` yielded a reporter increase of 0.467%.
`Fc1ccccc1COc1ccccc1CNCc1ccncc1` gave a reporter increase of 2.36%.
With `Cc1cc(NC(=O)CSc2nc3c(cc2C#N)CCCCC3)no1` the reporter increase was -7.82%.
For `N#CC(=C1SC=CS1)c1nc(-c2ccccc2)cs1`, the reporter increase was 56.6% (active).
In the case of `COC(=O)/C(=C1\Oc2ccc(C(C)(C)C)cc2S1)C(F)(F)F`, the reporter increase is reported as 53.4% (active).
With `O=C(c1ccccc1)N1C[C@@H]2[C@H](c3ccccc31)[C@@H](CO)N2Cc1cc(F)ccc1F` the reporter increase was -1.5%.
Work on `COc1ccc(NC(=O)Nc2ccc3c(c2)C(=O)N([C@@H](C)CO)C[C@@H](C)[C@H](CN(C)C(=O)CCC(F)(F)F)OCCCC[C@@H](C)O3)cc1` yielded a reporter increase of 11%.
For `Cc1noc(C)c1S(=O)(=O)N(C)C[C@@H]1OCCCC[C@H](C)Oc2ccc(NC(=O)Nc3ccc4c(c3)OCO4)cc2C(=O)N([C@H](C)CO)C[C@H]1C`, the reporter increase was 2%.

— PubChem BioAssay AID602393 (Broad Institute, 2012)
